In PubChem BioAssay (NCI):
About 83,000 compounds went through this panel and 20% of them were active in at least one assay; those are over-represented in the sample as a whole.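 Cells were grown in 96-well plates and exposed to the test compound at a single concentration for 48 hours; results are reported as percent growth, with values below 10 considered active.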 Values without a mark were called inactive. The source made the active and inactive calls.

What was measured:
Test in all cases: NCI-60 one-dose screen, 48 h (100 = growth as untreated, 0 = no growth, -100 = all killed)
Settings in all cases: 10 µM unless noted
EKVX NSCLC = tested on: EKVX NSCLC
SN12C renal = tested on: SN12C renal
UO-31 renal = tested on: UO-31 renal
TK-10 renal = tested on: TK-10 renal
ACHN renal = tested on: ACHN renal
CAKI-1 renal = tested on: CAKI-1 renal
A498 renal = tested on: A498 renal
CCRF-CEM leukemia = tested on: CCRF-CEM leukemia
MOLT-4 leukemia = tested on: MOLT-4 leukemia

Structure (SMILES) | growth (EKVX NSCLC) | growth (SN12C renal) | growth (UO-31 renal) | growth (TK-10 renal) | growth (ACHN renal) | growth (CAKI-1 renal) | growth (A498 renal) | growth (CCRF-CEM leukemia) | growth (MOLT-4 leukemia)
C/C(=C(/c1ccc(Cl)cc1)c1ccc(OCCN2CCCC2)cc1)c1ccccc1 | 55.2% | 80.8% | 63% | 87.7% | 82.9% | 81.8% | 77.6% | 59.2% | 68.7%
CN(C)C1CCN(C(=O)c2ccc(NC(=O)Nc3ccc(-c4nc(N5CCOCC5)nc(N5CCOCC5)n4)cc3)cc2)CC1 | 40.3% [2.5 µM] | 3.23% [2.5 µM] (active) | 32.2% [2.5 µM] | -9.03% [2.5 µM] (active) | 55.6% [2.5 µM] | 10.2% [2.5 µM] | -54.1% [2.5 µM] (active) | 9.68% [2.5 µM] (active) | -7.96% [2.5 µM] (active)
Cc1nn(-c2ccccc2)c2c1N=c1s/c(=C\c3cn(-c4ccccc4)nc3-c3ccc(Cl)cc3)c(=O)n1C(C)N2 (stereo unspecified) | 84.8% | 91.5% | 70.1% | 152% | 83.7% | 83.6% | 123% | 110% | 95.3%
CS(=O)(=O)CCNCc1ccc(-c2ccc3ncnc(Nc4ccc(OCc5cccc(F)c5)c(Cl)c4)c3c2)o1 | 29.9% | -17.9% (active) | 19.6% | 7.31% (active) | 30.2% | 40.1% | 7.48% (active) | 5.76% (active) | 4.21% (active)
NC1(C(=O)N[C@@H](CCO)c2ccc(Cl)cc2)CCN(c2ncnc3[nH]ccc23)CC1 | 61.9% | 55.6% | 17.5% | 13.7% | 53.4% | 34.4% | -46.2% (active) | 41.6% | 11.4%
C=CCN(/C=C1/C(=O)O[C@H](COC)[C@@]2(C)C1=C(O)C(=O)C1=C2[C@H](OC(C)=O)C[C@]2(C)C(=O)CC[C@@H]12)CC=C | 21.8% | 30.2% | 3.12% (active) | 3.59% (active) | 24.7% | 8.92% (active) | -66.8% (active) | 12.8% | -2.31% (active)
Cc1ccc(-n2nc(C(C)(C)C)cc2NC(=O)NCc2cc(F)ccc2Oc2ccc3c(cnn3CCO)c2)cc1 | 39.7% | 19.5% | -6.07% (active) | 4.78% (active) | 11.7% | 20.2% | -10.8% (active) | 20% | 3.32% (active)
COc1cc2cc(NCc3ccc(Cl)cc3)nc(C)c2cc1OC | 64.9% | 42% | 41.4% | 44.9% | 54.8% | 59.8% | 26% | 27.9% | 27.6%
O=C(/C=C/c1ccc2c(c1)OCO2)c1c(O)c2ccccc2oc1=O | 108% | 106% | 90.1% | 113% | 102% | 95% | 107% | 103% | 77.6%
C[C@@H](N)c1ccc(C(=O)Nc2ccnc3[nH]ccc23)cc1 | 67% | 51.8% | 13.4% | 46.2% | 36.7% | 20.6% | 56.9% | 25.5% | 42.2%
COc1ccc(Cl)c(Nc2nc3ccccc3nc2NS(=O)(=O)c2cccc(NC(=O)C(C)(C)N)c2)c1 | 48.5% | 51.2% | 8.83% (active) | 29.8% | 40.3% | 29% | -33.2% (active) | 46.9% | 13.4%
CN1CCN(c2ccc(OC(F)(F)F)c(Nc3ncc4c(n3)-c3c(c(C(N)=O)nn3CCO)CC4)c2)CC1 | 35.7% | 25.9% | 35.3% | 53.5% | 37.1% | 28.4% | -5.99% (active) | 18.2% | 18.3%
CNC(=O)c1cc(COc2nnc(Nc3ccc(Cl)cc3)c3ccoc23)ccn1 | 56.7% | 38.9% | -3.27% (active) | 33% | 23.4% | 28.2% | 62.6% | 98.2% | 73.6%
O=C(NOCCO)c1ccc2cncn2c1Nc1ccc(I)cc1F | 54.6% | 68.1% | 37.2% | 57.2% | 59.9% | 41% | -11% (active) | 77.1% | 85%
